Results filed as inconclusive are left out. Active and inactive are the calls of the source. Unless noted, the call rests on the fitted dose curve; in most records, active means well fitted curve in the direction sought with a large enough effect in the repeat runs; inconclusive means weak or mixed curves; inactive means no such curve, though single readings can be large; an effect the other way counts as inactive or inconclusive.
Columns and labels:
[1] = target: Retinoic acid receptor RXR-alpha (Homo sapiens) (UniProt P19793); experiment: qHTS assay to identify small molecule agonists of the RXR signaling pathway (AID 1159527; calls by dose curve; further: nearly all actives have a fitted effect of over 35% in size)
Summary of the method: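 Compounds in DMSO were added to RXR-alpha-UAS-bla HEK 293T cells kept in 2% charcoal-stripped serum, and incubated 16 hr at 37 C with 5% CO2. Reporter signal came from a 2 hr B/G FRET substrate step.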

[2] = qHTS assay to identify small molecule agonists of the RXR signaling pathway - cell viability counter screen (AID 1159529);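 further: HEK 293T cells carrying an RXR-alpha UAS beta-lactamase reporter; series mostly up to about 77 µM; nearly all actives have a fitted effect of over 50% in size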
Summary of the method: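 Counter screen: CellTiter-Glo luminescence. Cells: RXR-alpha-UAS-bla HEK 293T. Medium: 2% charcoal-stripped FBS. Treatment: 16 h, 37 C. Reagent incubation: 30 min, RT.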

[3] = qHTS assay to identify small molecule antagonists of the retinoid acid receptor (RAR) signaling pathway - cell viability counter screen (AID 1159551); further: nearly all actives have a fitted effect of over 35% in size
Summary of the method: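 In this counter screen, the RARE-luciferase line C3RL4 was exposed for 6 h at 37 C and 5% CO2 to compounds with retinol at 1 uM final. Cellular ATP, read by luminescence, served as the viability measure.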

[4] = qHTS assay to identify small molecule antagonists of the retinoic acid receptor (RAR) signaling pathway (AID 1159552; further: nearly all actives have a fitted effect of over 50% in size)
Summary of the method: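 Antagonism of retinol-induced RARE reporter activity was measured in C3RL4 cells. Exposure to compounds and 1 uM final retinol lasted 6 hr at 37 C, with luminescence as endpoint.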

[5] = qHTS assay to identify small molecule agonists of the retinoic acid receptor (RAR) signaling pathway (AID 1159553)
Summary of the method: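 In this cell-based screen, 1,000 C3RL4 cells per well were cultured overnight, dosed with test chemicals in DMSO for 6 hr, and assessed for RARE luciferase luminescence.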

[6] = qHTS assay to identify small molecule antagonists of the estrogen related receptor (ERR) signaling pathway from Tox21 library - cell viability counter screen (AID 1224834); further: nearly all actives have a fitted effect of over 30% in size
Summary of the method: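 Counter screen run in ERR cells (2,000 cells/well): cells pre-incubated 6 h, then treated with compounds for 17.5 h at 37 C. Fluorescence was read 30 min after CellTiter-Fluor addition.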

[7] = target: Luciferin 4-monooxygenase (Photinus pyralis) (UniProt P08659); experiment: qHTS assay to identify small molecule inhibitors of firefly luciferase (AID 1224835); further: series mostly up to about 120 µM; nearly all actives have a fitted effect of over 25% in size
Summary of the method: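 Inhibition of purified Photinus luciferase is measured by luminescence. Substrate levels (D-luciferin, ATP) sit at their KM values. Each compound is tested in a concentration series.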

[8] = qHTS assay to identify small molecule agonists of the constitutive androstane receptor (CAR) signaling pathway - cell viability counter screen (AID 1224836); further: series mostly up to about 92 µM; nearly all actives have a fitted effect of over 45% in size
Summary of the method: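 Double-stable HepG2 hepatoma cells (hCAR plus CYP2B6-2.2kb) are treated for 23 h at 37 C with test compounds in 15-point concentration series. PK11195 at 0.75 uM final is co-added. Cell viability is quantified by CellTiter-Fluor.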

[9] = qHTS assay to identify small molecule antagonists of the constitutive androstane receptor (CAR) signaling pathway - cell viability counter screen (AID 1224837); further: series mostly up to about 92 µM; nearly all actives have a fitted effect of over 45% in size
Summary of the method: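 CITCO at 50 nM final was added alongside compounds (15 concentrations) to double-stable hCAR/CYP2B6-2.2kb HepG2 cells. Following 23 hr at 37 C, cell viability was quantified by CellTiter-Fluor fluorescence intensity.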

[10] = target: Nuclear receptor subfamily 1 group I member 3 (Homo sapiens) (UniProt Q14994); experiment: qHTS assay to identify small molecule antagonists of the constitutive androstane receptor (CAR) signaling pathway (AID 1224838); further: nearly all actives have a fitted effect of over 40% in size
Summary of the method: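 Inhibition of CITCO-driven (50 nM final) CYP2B6 reporter expression is measured in HepG2 cells stably carrying hCAR. Fifteen compound concentrations are applied for 24 h at 37 C, followed by luciferase luminescence.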

[11] = qHTS assay to identify small molecule antagonists of the estrogen related receptor signaling pathway with the pleiotropic PPARgamma coactivator (PGC) from Tox21 10K library - cell viability counter screen (AID 1224840; active means well fitted cell-killing curve with a large enough effect in the repeat runs, not every such curve was filed as active; further: nearly all actives have a fitted effect of over 40% in size)
Summary of the method: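 Readout: fluorescence intensity from CellTiter-Fluor after 30 min at 37 C/5% CO2. Preceded by 17.5 h treatment of PGC/ERR cells with DMSO-dissolved compounds, added 6 h post-seeding.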

[12] = qHTS assay to identify small molecule antagonists of the estrogen related receptor signaling pathway with the pleiotropic PPARgamma coactivator (PGC) from Tox21 10K library (AID 1224841; call rule not given here; further: series mostly up to about 92 µM; actives are mostly falling curves and most rising ones were filed inactive; nearly all actives have a fitted effect of over 50% in size)
Summary of the method: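 One-Glo luminescence, measured after half an hour at room temperature, quantified reporter output of PGC/ERR cells. These had been plated at 2,000 per well, incubated 6 h, dosed with compounds in DMSO, then kept 18 h at 37 C.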

[13] = qHTS assay to identify small molecule agonists of the estrogen related receptor signaling pathway with the pleiotropic PPARgamma coactivator (PGC) from Tox21 10K library (AID 1224842); further: nearly all actives have a fitted effect of over 15% in size
Summary of the method: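 Luminescence from One-Glo (30 min, room temperature) measured after PGC/ERR cells had 18 h at 37 C with pinned compound (23 nL in DMSO). Cells had been seeded at 2,000 per well and pre-incubated 6 h.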

[14] = target: Nuclear receptor subfamily 1 group I member 3 (Homo sapiens) (UniProt Q14994); experiment: qHTS assay to identify small molecule agonists of the constitutive androstane receptor (CAR) signaling pathway (AID 1224839); further: series mostly up to about 92 µM; nearly all actives have a fitted effect of over 15% in size
Summary of the method: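 Readout: firefly luciferase luminescence via ONE-Glo. System: HepG2 double-stable for hCAR and CYP2B6-2.2kb. Conditions: 15-point compound titration, PK11195 at 0.75 uM final, 24 h incubation.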

[15] = qHTS assay to identify small molecule antagonists of the estrogen related receptor (ERR) signaling pathway - cell viability counter screen (AID 1224818); further: series mostly up to about 46 µM
Summary of the method: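 Viability of ERR cells, CellTiter-Fluor fluorescence; 17.5 h compound exposure at 37 C, DMSO vehicle; 30 min reagent incubation at 37 C/5% CO2.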

[16] = qHTS assay to identify small molecule antagonists of the estrogen related receptor (ERR) signaling pathway (AID 1224819;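 further: luminescence from an ERR-driven luciferase reporter measured with One-Glo reagent; series mostly up to about 46 µM; nearly all actives have a fitted effect of over 50% in size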)
Summary of the method: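 Seed ERR cells 2,000/well; rest 6 h at 37 C/5% CO2; pin compounds in DMSO; incubate 18 h at 37 C; add One-Glo; wait 30 min at room temperature; measure luminescence.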

[17] = qHTS assay to identify small molecule agonists of the estrogen related receptor (ERR) signaling pathway (AID 1224820)
Summary of the method: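 Luminescence readout (One-Glo, 30 min RT) from NTP-supplied ERR cell line exposed to compounds for 18 h at 37 C. Cells seeded 2,000 per well and pre-incubated 6 h before pin-tool compound transfer.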

[18] = tested on: estrogen-related receptor alpha (ERRalpha) with PGC-1alpha coactivator, human; experiment: qHTS assay to identify small molecule antagonists of the estrogen related receptor signaling pathway with the pleiotropic PPARgamma coactivator (PGC) (AID 1224821; calls by dose curve)
Summary of the method: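 PGC/ERR reporter cells; 6 h pre-incubation 37 C/5% CO2; pin-tool compound in DMSO, 18 h 37 C; One-Glo added, 30 min RT; luminescence read. qHTS antagonist mode.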

[19] = qHTS assay to identify small molecule antagonists of the estrogen related receptor signaling pathway with the pleiotropic PPARgamma coactivator (PGC) cell viability counter screen (AID 1224822; further: series mostly up to about 46 µM)
Summary of the method: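 17.5 h compound treatment of PGC/ERR cells at 37 C; readout CellTiter-Fluor fluorescence; run alongside the PGC/ERR antagonist screen to flag cytotoxic compounds.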

[20] = qHTS assay to identify small molecule agonists of the estrogen related receptor signaling pathway with the pleiotropic PPARgamma coactivator (PGC) (AID 1224823)
Summary of the method: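 Luminescence readout (One-Glo, 30 min RT) from PGC/ERR cell line treated 18 h at 37 C with pin-tool-delivered DMSO compound solutions; cells plated 6 h before dosing. Quantitative HTS format.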

Measured: Potency

Sequence of Retinoic acid receptor RXR-alpha (Homo sapiens) (P19793 whole entry, looked up): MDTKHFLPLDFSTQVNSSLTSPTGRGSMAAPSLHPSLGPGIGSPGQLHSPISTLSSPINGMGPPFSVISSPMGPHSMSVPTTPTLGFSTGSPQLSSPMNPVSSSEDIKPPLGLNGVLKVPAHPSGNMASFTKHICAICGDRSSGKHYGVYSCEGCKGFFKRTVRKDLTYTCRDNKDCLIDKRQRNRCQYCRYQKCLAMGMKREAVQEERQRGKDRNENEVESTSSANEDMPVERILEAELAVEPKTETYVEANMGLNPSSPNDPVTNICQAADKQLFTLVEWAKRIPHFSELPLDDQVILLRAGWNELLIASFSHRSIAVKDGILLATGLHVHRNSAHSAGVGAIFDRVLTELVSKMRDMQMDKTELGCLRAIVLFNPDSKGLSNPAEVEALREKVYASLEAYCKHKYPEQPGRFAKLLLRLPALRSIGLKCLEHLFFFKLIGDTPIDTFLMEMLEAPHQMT
Sequence of Luciferin 4-monooxygenase (Photinus pyralis) (P08659 whole entry, looked up): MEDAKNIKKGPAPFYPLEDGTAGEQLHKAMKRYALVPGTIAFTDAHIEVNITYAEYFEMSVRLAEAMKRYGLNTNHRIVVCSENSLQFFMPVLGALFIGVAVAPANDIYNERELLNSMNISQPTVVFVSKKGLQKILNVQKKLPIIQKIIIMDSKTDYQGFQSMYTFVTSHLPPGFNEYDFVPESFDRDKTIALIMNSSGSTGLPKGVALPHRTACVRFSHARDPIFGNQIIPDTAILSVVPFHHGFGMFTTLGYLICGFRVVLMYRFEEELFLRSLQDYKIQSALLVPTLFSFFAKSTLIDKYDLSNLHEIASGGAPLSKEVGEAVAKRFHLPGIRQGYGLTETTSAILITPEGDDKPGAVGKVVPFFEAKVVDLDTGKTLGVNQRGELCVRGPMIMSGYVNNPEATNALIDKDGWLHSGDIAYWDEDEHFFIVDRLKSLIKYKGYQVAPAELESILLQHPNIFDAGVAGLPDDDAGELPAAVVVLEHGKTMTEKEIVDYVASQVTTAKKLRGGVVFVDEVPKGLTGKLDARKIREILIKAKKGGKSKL
Sequence of Nuclear receptor subfamily 1 group I member 3 (Homo sapiens) (Q14994 whole entry, looked up): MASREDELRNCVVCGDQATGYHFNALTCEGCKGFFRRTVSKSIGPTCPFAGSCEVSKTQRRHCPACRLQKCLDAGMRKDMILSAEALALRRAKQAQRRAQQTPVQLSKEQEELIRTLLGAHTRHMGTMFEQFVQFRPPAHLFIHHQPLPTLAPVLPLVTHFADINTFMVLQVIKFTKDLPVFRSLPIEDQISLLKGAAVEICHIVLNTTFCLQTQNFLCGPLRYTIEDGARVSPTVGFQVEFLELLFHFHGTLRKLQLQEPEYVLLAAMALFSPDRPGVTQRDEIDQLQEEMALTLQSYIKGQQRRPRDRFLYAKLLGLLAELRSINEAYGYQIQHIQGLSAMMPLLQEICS

CC1(C)NC(=O)NC1=O
inactive: [1] | [2] | [3] | [4] | [5] | [6] | [7] | [8] | [9] | [10] | [11] | [12] | [13]

COc1ccc(C)cc1N
inactive: [1] | [2] | [3] | [4] | [5] | [6] | [8] | [9] | [10] | [11]

N[C@H](Cc1c[nH]c2ccccc12)C(=O)O
inactive: [1] | [2] | [3] | [4] | [5] | [6] | [7] | [8] | [9] | [11]

O=C(O)c1ccccc1C(=O)O
inactive: [1] | [2] | [3] | [4] | [5] | [6] | [8] | [9] | [10] | [11]

COC(=O)CCCC(=O)OC
inactive: [1] | [2] | [3] | [4] | [5] | [6] | [8] | [9] | [10] | [14] | [11]

CCNc1cccc(C)c1
inactive: [1] | [2] | [3] | [4] | [5] | [6] | [7] | [8] | [9] | [10] | [14] | [11] | [12] | [13]

CC1(C)S[C@@H]2[C@H](NC(=O)COc3ccccc3)C(=O)N2[C@H]1C(=O)O
inactive: [1] | [2] | [3] | [4] | [5] | [6] | [7] | [8] | [9] | [10] | [14] | [11] | [12] | [13]

CCCCC(C=O)CC (centres undefined)
inactive: [1] | [2] | [3] | [4] | [5] | [6] | [7] | [8] | [9] | [10] | [14] | [11]

CCCCCCCO
inactive: [1] | [2] | [3] | [4] | [5] | [6] | [7] | [8] | [9] | [10] | [14] | [11]

CN(C)CCOC(=O)COc1ccc(Cl)cc1
inactive: [1] | [2] | [3] | [4] | [5] | [15] | [16] | [17] | [18] | [19] | [20] | [6] | [7] | [8] | [9] | [11] | [12] | [13]

Source: PubChem BioAssay (Tox21)
